Experiment [1] is described as follows: qHTS assay to identify small molecule antagonists of the progesterone receptor (PR) signaling pathway - cell viability counter screen (AID 1346798). Further: nearly all actives have a fitted effect of over 50% in size. Further: potency means the concentration at half of the fitted maximal effect. Put shortly: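 ATP content as viability readout: CellTiter-Glo luminescence, 30 min room temperature, in PR-UAS-bla HEK293T cells after 16 hr compound/R5020 treatment at 37C and 5% CO2.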
A general note: Quantitative high-throughput screening tests each substance at several concentrations.

A short description of experiment [2]: qHTS assay to identify small molecule agonists of the progesterone receptor (PR) signaling pathway - cell viability counter screen (AID 1346799; calls by dose curve; further: nearly all actives have a fitted effect of over 45% in size; further: potency means the concentration at half of the fitted maximal effect). Summed up: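 Cytotoxicity in PR-bla HEK293T cells: 16 h compound, 37C; CellTiter-Glo added post-FRET read; luminescence after 30 min RT.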
The nature of experiment [3]: qHTS assay to identify small molecule antagonists of the TGF-beta/Smad signaling pathway - cell viability counter screen (AID 1346824). Further: nearly all actives have a fitted effect of over 50% in size. Put shortly: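 Cytotoxicity counter-screen run in the same wells as the beta-lactamase Smad reporter read: CellTiter-Glo luminescence after 30 min at room temperature. HEK 293T SBE-bla cells had 5 hr compound exposure at 37 C with TGF-beta1 (0.25 ng/mL stock).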

A short description of experiment [4]: qHTS assay to identify small molecule agonists of the TGF-beta/Smad signaling pathway - cell viability counter screen (AID 1346829). Further: top concentration of the series differs between compounds; nearly all actives have a fitted effect of over 45% in size. Put shortly:
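CellTiter-Glo luminescence readout; SBE-bla HEK 293T cells, overnight plating, compound 5 hr at 37 C/5% CO2, then bla substrate 2 hr RT, then CellTiter-Glo 30 min RT.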

Experiment [5] is described as follows: qHTS assay to identify small molecule agonists of the TGF-beta/Smad signaling pathway (AID 1346859; active means well fitted activation curve with a large enough effect in the signal ratio in the repeat runs, not every such curve was filed as active; the % refers to the signal ratio; further: series mostly up to about 77 µM). Put shortly:
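Stable Smad binding element-beta-lactamase HEK 293T cells; 5 hr compound exposure at 37 C under 5% CO2; 2 hr room-temperature substrate step; fluorescence excited at 405 nm, collected at 460 nm and 530 nm.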

A short description of experiment [6]: Human pregnane X receptor (PXR) small molecule agonists, qHTS cell viability counter screen (AID 1346977). Further: nearly all actives have a fitted effect of over 50% in size. Further: potency means the concentration at half of the fitted maximal effect. Put shortly:
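Readout is CellTiter-Fluor fluorescence from PXR-Luc HepG2 cells. Plated cells rested 5hr, then were treated with compounds for 24hr at 37C and 5% CO2, with reagent present during the last hour.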

Experiment [7] in a line: Caspase-3/7 induction in HepG2 cells by small molecules, qHTS assay (AID 1346978). Further: nearly all actives have a fitted effect of over 15% in size. Put shortly: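 Caspase-3/7 induction was measured by Caspase-Glo 3/7 luminescence (30 min, room temperature) after a 17 hr compound exposure of wild-type HepG2 cells seeded at 2,000 per well and pre-incubated 5 hr.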
The nature of experiment [8]: Caspase-3/7 induction in CHO-K1 cells by small molecules, qHTS cell viability counter screen (AID 1346979). Further: nearly all actives have a fitted effect of over 35% in size. Further: potency means the concentration at half of the fitted maximal effect. Summed up:
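To flag cytotoxic compounds, treated CHO-K1 wild-type cells were given CellTiter-Fluor at 16hr and read fluorescently after 1hr at 37C; the caspase-3/7 luminescence was measured in these same wells.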

The nature of experiment [9]: Caspase-3/7 induction in CHO-K1 cells by small molecules, qHTS assay (AID 1346980). Further: nearly all actives have a fitted effect of over 15% in size. Put shortly:
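Luminescent Caspase-Glo 3/7 read (30min, room temperature) quantified apoptosis induction. Cells were wild-type CHO-K1, treated with compound for 17hr at 37 C and 5% CO2.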

A short description of experiment [10]: Caspase-3/7 induction in HepG2 cells by small molecules, qHTS cell viability counter screen (AID 1346981). Further: nearly all actives have a fitted effect of over 30% in size. Further: potency means the concentration at half of the fitted maximal effect. Summed up:
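After a 5-hr attachment period at 37 C and 5% CO2, wild-type HepG2 cells received compounds in DMSO. Sixteen hours later CellTiter-Fluor was dispensed and the fluorescent signal quantified after a further hour.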

The target in experiment [11] is Progesterone receptor (Homo sapiens) (UniProt P06401). Nature of the experiment: qHTS assay to identify small molecule antagonists of the progesterone receptor (PR) signaling pathway (AID 1346795; active means well fitted inhibition curve with a large enough effect in the signal ratio in the repeat runs, not every such curve was filed as active; the % refers to the signal ratio; further: potency means the concentration at half of the fitted maximal effect). Summed up:
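Inhibition of R5020-induced (1 nM final) beta-lactamase reporter signal in PR-UAS-bla HEK293T cells was scored by FRET fluorescence after overnight (16 hr) compound treatment.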

For experiment [12], the target named is Thyrotropin-releasing hormone receptor (Homo sapiens) (UniProt P34981). The experiment can be described thus: qHTS assay to identify small molecule agonists of the thyrotropin-releasing hormone receptor (TRHR) signaling pathway (AID 1346891; calls by dose curve;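 further: HEK293 cells expressing TRHR with calcium dye readout; series mostly up to about 58 µM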). Put shortly:
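In 1536-format, 1500 TRHR-Hek293 cells per well grew 18 h, took up calcium dye for 2 h at 37 °C, received compound, and were read kinetically; 15-point titrations, triplicates.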

In experiment [13] the target is Nuclear receptor subfamily 1 group I member 2 (Homo sapiens) (UniProt O75469). The experiment can be described thus: Human pregnane X receptor (PXR) small molecule agonists, qHTS assay (AID 1346982). Further: nearly all actives have a fitted effect of over 35% in size. Further: potency means the concentration at half of the fitted maximal effect. Summed up: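 Tox21 qHTS; PXR-Luc HepG2; compounds pinned from DMSO; 24 hr, 37 C; ONE-Glo luciferase detection, 30 min room temperature.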
The target in experiment [14] is Acetylcholinesterase (Homo sapiens) (UniProt P22303). The experiment can be described thus: Acetylcholinesterase (AChE) small molecule antagonists: colormetric cell-based qHTS assay (AID 1347395; calls by dose curve; further: nearly all actives have a fitted effect of over 30% in size; further: potency means the concentration at half of the fitted maximal effect). Summed up:
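Neuroblastoma line SH-SY5Y supplied the enzyme; cells were preincubated with compound for 30 min at 37 C and 5% CO2. Acetylthiocholine with DTNB was then added for 90 min at 37 C, and thiocholine was measured by colour.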

Experiment [15] concerns the target Progesterone receptor (Homo sapiens) (UniProt P06401). Nature of the experiment: qHTS assay to identify small molecule agonists of the progesterone receptor (PR) signaling pathway (AID 1346784; calls by dose curve; further: nearly all actives have a fitted effect of over 30% in size; further: potency means the concentration at half of the fitted maximal effect). Summed up:
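Using charcoal-stripped serum (2%) to limit endogenous steroids, PR-UAS-bla HEK 293T cells received compounds for 16 hr at 37C after 6 hr plating; beta-lactamase FRET fluorescence was recorded following 2 hr substrate loading at room temperature.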

Experiment [16] concerns the target Thyrotropin-releasing hormone receptor (Homo sapiens) (UniProt P34981). The experiment can be described thus: qHTS assay to identify small molecule antagonists of the thyrotropin-releasing hormone receptor (TRHR) signaling pathway (AID 1346877; active means well fitted inhibition curve with a large enough effect in the repeat runs, not every such curve was filed as active; further: series mostly up to about 51 µM). Summed up: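 Calcium signal in dye-loaded TRHR/HEK293 cells; compounds added 5 min before TRH (1 nM final); fluorescence monitored 3 min at 1 s steps.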

These results are taken from PubChem BioAssay (Tox21).

Where “and” joins values, the source holds several entries; their conditions need not be identical. Equal entries are not always repeated. Inconclusive results are not listed. More than one record can exist for a structure, and the calls need not agree. Calls of active or inactive are those of the source. Unless noted, the call rests on the fitted dose curve; in most records, active means well fitted curve in the direction sought with a large enough effect in the repeat runs; inconclusive means weak or mixed curves; inactive means no such curve, though single readings can be large; an effect the other way counts as inactive or inconclusive.

Chain of Thyrotropin-releasing hormone receptor (Homo sapiens) (P34981 whole entry, looked up): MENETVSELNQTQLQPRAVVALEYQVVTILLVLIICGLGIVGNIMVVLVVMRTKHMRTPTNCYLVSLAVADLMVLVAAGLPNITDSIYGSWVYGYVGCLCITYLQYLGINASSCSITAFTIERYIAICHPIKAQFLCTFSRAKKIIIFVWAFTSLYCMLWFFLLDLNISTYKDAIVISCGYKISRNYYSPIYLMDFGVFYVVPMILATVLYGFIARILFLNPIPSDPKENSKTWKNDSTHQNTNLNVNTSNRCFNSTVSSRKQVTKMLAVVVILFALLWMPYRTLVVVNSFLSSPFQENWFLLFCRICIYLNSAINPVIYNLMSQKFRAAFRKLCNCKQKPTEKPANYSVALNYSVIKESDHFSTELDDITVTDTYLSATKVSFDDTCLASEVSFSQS
Chain of Progesterone receptor (Homo sapiens) (P06401 whole entry, looked up): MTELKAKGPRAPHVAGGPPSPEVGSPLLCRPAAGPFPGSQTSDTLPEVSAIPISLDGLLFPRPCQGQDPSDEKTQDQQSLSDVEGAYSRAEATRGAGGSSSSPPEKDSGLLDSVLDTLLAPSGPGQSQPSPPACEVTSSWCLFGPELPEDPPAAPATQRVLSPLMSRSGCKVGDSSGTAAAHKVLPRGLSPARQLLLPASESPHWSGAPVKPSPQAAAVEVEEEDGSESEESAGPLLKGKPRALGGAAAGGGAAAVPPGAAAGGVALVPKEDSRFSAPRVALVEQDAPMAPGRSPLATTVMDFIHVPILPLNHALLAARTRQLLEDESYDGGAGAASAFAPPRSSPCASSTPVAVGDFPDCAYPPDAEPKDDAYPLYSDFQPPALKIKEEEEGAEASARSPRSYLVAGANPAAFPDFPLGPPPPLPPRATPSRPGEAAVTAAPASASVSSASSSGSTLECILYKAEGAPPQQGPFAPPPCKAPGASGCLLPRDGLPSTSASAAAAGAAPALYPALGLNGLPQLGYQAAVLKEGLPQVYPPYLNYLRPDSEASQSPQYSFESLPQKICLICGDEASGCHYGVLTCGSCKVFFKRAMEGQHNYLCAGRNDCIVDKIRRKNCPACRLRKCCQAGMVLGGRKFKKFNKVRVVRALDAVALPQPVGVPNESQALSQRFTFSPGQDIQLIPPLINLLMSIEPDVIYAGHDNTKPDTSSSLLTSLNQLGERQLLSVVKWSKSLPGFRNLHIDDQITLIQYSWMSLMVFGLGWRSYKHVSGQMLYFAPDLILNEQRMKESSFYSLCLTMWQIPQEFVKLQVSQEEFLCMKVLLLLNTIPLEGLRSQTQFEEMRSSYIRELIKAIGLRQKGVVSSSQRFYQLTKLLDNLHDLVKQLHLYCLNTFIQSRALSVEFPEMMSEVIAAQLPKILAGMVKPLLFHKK
Chain of Nuclear receptor subfamily 1 group I member 2 (Homo sapiens) (O75469 whole entry, looked up): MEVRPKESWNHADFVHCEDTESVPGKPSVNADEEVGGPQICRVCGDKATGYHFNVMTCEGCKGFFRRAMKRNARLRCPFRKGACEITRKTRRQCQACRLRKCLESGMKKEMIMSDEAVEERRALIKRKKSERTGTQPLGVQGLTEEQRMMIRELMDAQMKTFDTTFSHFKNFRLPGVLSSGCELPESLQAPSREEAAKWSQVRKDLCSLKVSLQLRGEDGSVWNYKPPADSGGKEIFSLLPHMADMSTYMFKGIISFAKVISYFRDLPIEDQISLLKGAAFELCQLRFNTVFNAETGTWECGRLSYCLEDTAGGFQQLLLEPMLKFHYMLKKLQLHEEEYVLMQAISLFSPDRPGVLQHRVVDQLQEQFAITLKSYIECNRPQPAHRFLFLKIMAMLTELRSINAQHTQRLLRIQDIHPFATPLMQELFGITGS
Chain of Acetylcholinesterase (Homo sapiens) (P22303 whole entry, looked up): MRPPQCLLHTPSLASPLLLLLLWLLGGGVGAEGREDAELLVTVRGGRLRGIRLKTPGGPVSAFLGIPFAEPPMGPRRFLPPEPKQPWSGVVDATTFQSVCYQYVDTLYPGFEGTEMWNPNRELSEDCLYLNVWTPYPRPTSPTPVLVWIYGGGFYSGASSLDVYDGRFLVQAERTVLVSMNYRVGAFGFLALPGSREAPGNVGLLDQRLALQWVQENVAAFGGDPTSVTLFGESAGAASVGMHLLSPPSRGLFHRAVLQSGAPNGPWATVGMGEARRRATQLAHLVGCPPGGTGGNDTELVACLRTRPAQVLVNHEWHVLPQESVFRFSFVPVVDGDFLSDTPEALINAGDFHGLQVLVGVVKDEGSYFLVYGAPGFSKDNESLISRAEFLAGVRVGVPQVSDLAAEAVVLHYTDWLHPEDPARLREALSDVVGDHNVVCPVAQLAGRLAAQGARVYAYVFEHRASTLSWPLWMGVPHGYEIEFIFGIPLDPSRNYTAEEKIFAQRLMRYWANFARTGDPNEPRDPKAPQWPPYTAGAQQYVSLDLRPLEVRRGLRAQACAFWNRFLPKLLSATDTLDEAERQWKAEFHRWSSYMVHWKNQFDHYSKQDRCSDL

With `CCCCn1cc[n+](C)c1` (tested in a mixture with another compound), the Potency entry in experiment [1], in experiment [2], in [3], in experiment [4], in experiment [6] and in [7] was “inactive” throughout. Besides, the Potency entry in experiment [8], in experiment [9] and in experiment [10] was “inactive” in each case. Further, in experiment [5], the result was inactive.
In the case of `CCC(C)Br` (stereo not given), the Potency entry in experiment [11], in experiment [1], in experiment [2], in experiment [3], in experiment [4] and in [12] was “inactive” throughout. The Potency entry in experiment [6], in [7], in experiment [8], in experiment [9], in experiment [10] and in experiment [13] was “inactive” throughout. Besides, the Potency entry in [14] is “inactive”.
For `O=C(CCCCl)c1ccc(F)cc1`, the Potency entry in experiment [11], in experiment [1], in experiment [2], in experiment [3], in experiment [4] and in experiment [6] was “inactive” in each case. The Potency entry in experiment [7], in [8], in experiment [9], in experiment [10], in [13] and in experiment [14] was “inactive” each time.
As to `CC(C)N(C(=O)CCl)c1ccccc1`, the Potency entry in experiment [15], in [2], in experiment [4], in experiment [16], in [12] and in experiment [7] was “inactive” in each case. The Potency result in experiment [9] was “inactive”. Besides, the Potency in experiment [1] was 61.1 µM (active) and 48.6 µM (active); in experiment [6], 27.3 µM (active); in [10] it was 54.5 µM (active); in experiment [13] it was 48.6 µM (active) and inactive; in experiment [14], 63.3 µM (active).
Take `Cc1cc(C2CC2)nc(Nc2ccccc2)n1`: the Potency in [11] was 30.6 µM (active); in experiment [13] it was 54.5 µM (active). Also, the Potency entry in experiment [3], in [4], in experiment [7], in [9], in experiment [10] and in experiment [14] was “inactive” each time. Moreover, the molecule was classed as inactive in [5].
Turning to `O=S1OCC2C(CO1)C1(Cl)C(Cl)=C(Cl)C2(Cl)C1(Cl)Cl` (stereo not given), the Potency is 61.1 µM (active) in experiment [1]; 68.7 µM (active) in experiment [2]; 61.2 µM (active) and 68.5 µM (active) in [8]; 24.4 µM (active) and inactive in experiment [13]. Also, the Potency entry in [3], in [4], in [9] and in experiment [14] was “inactive” throughout. Further, the call in experiment [5] was inactive.
`COc1ccc2[nH]cc(CCN(C(C)C)C(C)C)c2c1`: the Potency entry in experiment [1], in [3], in experiment [7], in experiment [8], in [9] and in [10] was “inactive” each time. The Potency entry in experiment [13] is “inactive”. For the same molecule, in [5], the call was inactive.
For `ClC1(Cl)C2(Cl)C3(Cl)C4(Cl)C(Cl)(Cl)C5(Cl)C3(Cl)C1(Cl)C5(Cl)C24Cl` (stereo not given), the Potency result in experiment [11], in [1], in experiment [3], in experiment [16], in experiment [12] and in experiment [6] was “inactive” in each case. Further, the Potency entry in [7], in [8], in [9], in [10], in experiment [13] and in experiment [14] was “inactive” in each case. Moreover, the call in [5] was inactive.
`Nc1c(Cl)c(Cl)c(Cl)c(Cl)c1Cl`: the Potency in experiment [15] is 1.22 µM (active). The Potency entry in [4], in experiment [12], in experiment [6], in [7], in experiment [8] and in experiment [9] was “inactive” in each case. For the same molecule, the Potency result in experiment [10] and in [14] was “inactive” throughout. Further, the result in [5] was inactive.
With `CCN1CCC2(CC1)COc1cc3c(cc12)N(C(=O)c1ccc(-c2ccc(-c4nnc(C)o4)cc2C)cc1)CC3`, the Potency entry in [15], in experiment [16] and in experiment [12] was “inactive” in each case. The Potency in experiment [1] is 25.2 µM (active); in [2], 8.93 µM (active); in [6] it was 15.9 µM (active); in [8], 25.2 µM (active); in experiment [10] it was 50.2 µM (active); in experiment [13], 3.99 µM (active). In addition, in [14], the Potency was 29.3 µM (active).
As to `CCCN`, the Potency result in experiment [11], in [1], in [2], in [3], in [4] and in experiment [6] was “inactive” in each case. For the same molecule, the Potency entry in [7], in experiment [8], in experiment [9], in [10], in [13] and in experiment [14] was “inactive” each time. In addition, the outcome in experiment [5] was inactive.
Regarding `CN(C)CCc1c[nH]c2ccccc12`, the Potency result in experiment [3], in [4], in experiment [16], in [12], in experiment [7] and in [8] was “inactive” in each case. The Potency result in [9], in [10], in [13] and in experiment [14] was “inactive” in each case. In [5], the call was inactive.
